# According to PubChem BioAssay AID2673 (National Center for Advancing Translational Sciences (NCATS), 2010):
# Inconclusive results are not listed. Activity calls are given as the source filed them. Calls come from the whole dose curve; as a rule, active = well fitted activation curve with a large enough effect; inconclusive = small, poorly fitted or top-dose-only effect; inactive = no such curve, though single readings can be large or run the other way.
# Test: qHTS Multiplex Assay to Identify Dual Action Probes in a Cell Model of Huntington: Cytoprotection confirmation (ATP)
# Conditions: PC12 HttQ103 induced, ATP luminescence 40 h; series mostly up to 46.1 µM; cytoprotection, positive = protection: at the top concentration
# Outline: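 Cell survival measured by luminescent ATP content (ATPlite) in tebufenozide-induced (100 nM) PC12 HTTQ103-GFP cells treated with compounds, in phenol red-free DMEM with equine and calf serum.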
SMILES,Potency,"cytoprotection, positive = protection"
Cn1nnnc1Sc1ncnc2scc(-c3cccc(Cl)c3)c12,14.1 µM (active),
COc1ccc(-c2csc3ncnc(Sc4nnnn4C)c23)cc1,25.1 µM (active),
CC(=O)Oc1cccc(C(=O)O)c1OC(C)=O,,-18.4% (inactive)
Cn1nnnc1Sc1ncnc2scc(Br)c12,,-109% (inactive)
Cn1nnnc1Sc1ncnc2scc(-c3ccc(F)cc3)c12,25.1 µM (active),
COc1c(F)c(F)c(C(=O)Nc2ccc3oc(-c4ccncc4)nc3c2)c(F)c1F,,-2.97% (inactive)
C=C1CCC2[C@](C)(CO)[C@H](O)CC[C@@]2(C)[C@@H]1C/C=C1/C(=O)OC[C@H]1O (some centres undefined),,-69.3% (inactive)
Cc1noc(C)c1COC(=O)Cc1ccc(Cl)cc1,,8.35% (inactive)
Cn1nnnc1Sc1ncnc2scc(-c3cccc(C#N)c3)c12,12.6 µM (active),
O=c1c2ccccc2nnn1CSc1ncnc2ccccc12,,12% (inactive)
Cn1nnnc1Sc1ncnc2scc(-c3ccccc3C(F)(F)F)c12,,-2.74% (inactive)
NC(=O)c1sc2nc3c(c(-c4cccs4)c2c1N)CCCCC3,,-0.102% (inactive)
C=CCC(=O)OCCCCCCOc1ccc(C(=O)O)cc1,,7.21% (inactive)
Cn1nnnc1Sc1ncnc2scc(-c3ccc4ccccc4c3)c12,12.6 µM (active),
CC(C(=O)O)c1ccc(CC2CCCC2=O)cc1 (centres undefined),,-43.9% (inactive)
O=C(Nc1ccc(Cl)cc1C(F)(F)F)C(Sc1cccc[n+]1[O-])c1ccccc1 (centres undefined),,20.7% (inactive)
O=c1oc2cc(O)ccc2s1,,-5.12% (inactive)
CCN(Cc1ccncc1)C(=O)c1cc(Br)cc(Br)c1O,,-3.56% (inactive)
O=[N+]([O-])c1ccc(O)c2ncccc12,,-52.7% (inactive)
CN1C(=O)C2(c3ccccc31)C1CCCC=C1C(C#N)=C(N)C2(C#N)C#N (centres undefined),,5.27% (inactive)
O=C(NCN1C(=O)C2C3C=CC(C3)C2C1=O)Nc1ccccn1 (centres undefined),,-8.5% (inactive)
Cn1nnnc1Sc1ncnc2scc(-c3cccc(F)c3)c12,14.1 µM (active),
CN(C)c1ccc(-c2n(C)c3ccccc3[n+]2C)cc1,,-37.4% (inactive)
Cc1nnc2n1N=CC=C(c1ccccc1)S2,,28.2% (inactive)
